Values without a mark were called inactive.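 The calls were made as follows: active = growth AUC significantly below the DMSO wells by Dunnett test; inactive = the rest.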

The test relates to Carnobacterium 1 (Carnobacterium gallinarum). Kind of test: relative growth (AUC of 72 h growth curve relative to DMSO control, dAUC) (ratio); higher = more growth (less inhibition), active = hit call of the paper. The note with it: 20 µM. Here is the method: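 Environmental bacterial isolates (Iceland stream sediment and Silwood Park soil) and whole stream-sediment communities were grown in LB from a 1:100 dilution with each pesticide at 20 µM (1% DMSO). A600 was read hourly for 72 h and the area under a spline-fitted growth curve (AUC) was computed. dAUC is the mean AUC of 3 biological replicates divided by the mean AUC of the DMSO controls. Significance was tested by Dunnett's test against the DMSO control.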
Regarding `N#C/N=C1\SCCN1Cc1ccc(Cl)nc1`, the relative growth is 1.18. Consider `CC(C)(C)c1ccc(CSc2cnn(C(C)(C)C)c(=O)c2Cl)cc1`, for which the relative growth was 1.3. The figure for `Cc1cc(C)c(C2=C(OC(=O)CC(C)(C)C)C3(CCCC3)OC2=O)c(C)c1` is 1.01; for `CNC(=O)Oc1cccc2ccccc12` it is 1.1; for `CC(C)(C)[C@@H](O)[C@H](Oc1ccc(Cl)cc1)n1cncn1` it is 1.06. The figure for `O=C(O)c1nc(Cl)ccc1Cl` is 0.925. Take `CCOC(=O)CC(SP(=S)(OC)OC)C(=O)OCC` (configuration not stated): the relative growth is 1.09. `CC(C)CC(C)c1sccc1NC(=O)c1cn(C)nc1C(F)(F)F` (configuration not stated): the relative growth is 0.721. `CCC(CC)Nc1c([N+](=O)[O-])cc(C)c(C)c1[N+](=O)[O-]`: the relative growth was 0.819. Regarding `CCSC(C)CC1CC(=O)C(/C(CC)=N/OC/C=C/Cl)=C(O)C1` (mixture of isomers), the relative growth is 1.27. As for `CCCN(CCC)C(=O)SCc1ccccc1`, the relative growth is 1.04. For the molecule `CN(C)C(CSS(=O)(=O)O)CSS(=O)(=O)O`, the relative growth is 1.03. On to `CC(C)OC(=O)Nc1cccc(Cl)c1`, for which the relative growth was 1.5. In the case of `OC(Cc1ccccc1Cl)(Cn1nc[nH]c1=S)C1(Cl)CC1` (configuration not stated), the relative growth was 0.829. The figure for `CCOP(=S)(OCC)Oc1cc(C)nc(C(C)C)n1` is 0.908; for `O=C(O)CNCP(=O)(O)O` it is 1.13; for `CC(C)OC(=O)C(C(=O)OC(C)C)=C1SCCS1` it is 0.826. As for `CC[C@H](C)[C@H]1O[C@]2(C=C[C@@H]1C)C[C@@H]1C[C@@H](C/C=C(\C)[C@@H](O[C@H]3C[C@H](OC)[C@@H](O[C@H]4C[C@H](OC)[C@@H](O)[C@H](C)O4)[C@H](C)O3)[C@@H](C)/C=C/C=C3\CO[C@@H]4[C@H](O)C(C)=C[C@@H](C(=O)O1)[C@]34O)O2.CO[C@H]1C[C@H](O[C@H]2[C@H](C)O[C@@H](O[C@@H]3/C(C)=C/C[C@@H]4C[C@@H](C[C@]5(C=C[C@H](C)[C@@H](C(C)C)O5)O4)OC(=O)[C@@H]4C=C(C)[C@@H](O)[C@H]5OC/C(=C\C=C\[C@@H]3C)[C@]54O)C[C@@H]2OC)O[C@@H](C)[C@@H]1O`, the relative growth is 0.726. The figure for `N#Cc1nn(-c2c(Cl)cc(C(F)(F)F)cc2Cl)c(N)c1[S+]([O-])C(F)(F)F` (configuration not stated) is 0.821; for `C[N+]1(C)CCCCC1` it is 1.2.

As for `CNC(=O)c1cc(Cl)cc(C)c1NC(=O)c1cc(Br)nn1-c1ncccc1Cl`, the relative growth is 1.24. Take `CNC(=O)c1cc(C#N)cc(C)c1NC(=O)c1cc(Br)nn1-c1ncccc1Cl`: the relative growth is 0.896.

Regarding `CN/C(=N\[N+](=O)[O-])NCc1cnc(Cl)s1`, the relative growth was 0.918. The figure for `C#CCN1C(=O)COc2cc(F)c(N3C(=O)C4=C(CCCC4)C3=O)cc21` is 0.92; for `CCCCN(CCCC)SN(C)C(=O)Oc1cccc2c1OC(C)(C)C2` it is 1.51.

On to `O=C(Nc1ccccc1-c1ccc(Cl)cc1)c1cccnc1Cl`, for which the relative growth was 0.968.

With `CCCN(CCOc1c(Cl)cc(Cl)cc1Cl)C(=O)n1ccnc1`, the relative growth is 1.08.
